Reference: PubChem BioAssay (EPA / NIEHS)
Results filed as inconclusive are left out. Activity calls are given as the source filed them. How the source made its calls: active means hit-call score of the fitted dose curve at least 0.9, where 1 is the maximum; inconclusive means response in the unintended direction; inactive means score below 0.9.

Assay: Tanguay_ZF_120hpf_JAW_legacy: (Legacy) Oregon State University Tanguay Lab 120 Hour Post-fertilization zebrafish Assay for Jaw Malformation (AID 2283638)
Outline: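 Dechorionated Tropical 5D wild-type zebrafish embryos, one per well, exposed statically from 6 hpf to 120 hpf at 28C in 0.64% DMSO. Jaw malformation was scored by brightfield microscopy as present or absent. It was not scored in dead embryos.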

Row | Compound | outcome
1 | Clc1ccc(Cl)c(Cl)c1 | inactive
2 | OCCOCCO | inactive
3 | Nc1cc(Cl)cc(C(=O)O)c1Cl | inactive
4 | Brc1ccc(Oc2ccccc2)cc1 | inactive
5 | ClCCOCCCl | inactive
6 | O=C(O)C1C2CCC(O2)C1C(=O)O (stereo not drawn) | inactive
7 | CS(=O)(=O)NC(=O)c1cc(Oc2ccc(C(F)(F)F)cc2Cl)ccc1[N+](=O)[O-] | inactive
8 | Nc1ccc(Cc2ccc(N)cc2)cc1 | inactive
9 | CC(C)(C)OOC(C)(C)CCC(C)(C)OOC(C)(C)C | inactive
10 | Clc1ccc(C(c2ccc(Cl)cc2)C(Cl)(Cl)Cl)cc1 | inactive
11 | O=P(OCCCl)(OCCCl)OCCCl | inactive
12 | CN(C)[C@@H]1C(=O)C(C(N)=O)=C(O)[C@@]2(O)C(=O)C3=C(O)c4c(O)cccc4[C@@](C)(O)[C@H]3C[C@@H]12 | inactive
13 | c1ccc2c(c1)oc1ccccc12 | inactive
14 | CCC12COCN1COC2 | inactive
15 | Clc1ccc(C(c2ccc(Cl)cc2)C(Cl)Cl)cc1 | inactive
16 | O=C1CCCO1 | inactive
17 | O=Cc1ccco1 | inactive
18 | C=CCc1ccc2c(c1)OCO2 | inactive

Assay: Tanguay_ZF_120hpf_OTIC_legacy: (Legacy) Oregon State University Tanguay Lab 120 Hour Post-fertilization zebrafish Assay for Otic Vesicle Malformation (AID 2283639)
Outline: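 Statically exposed wild-type 5D zebrafish embryos, kept sealed and dark at 28C through 120 hours post fertilization, were examined by brightfield microscopy for otic vesicle defects. Responses were recorded as present or absent and analysed relative to DMSO.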

Row | Compound | outcome
19 | OCCOCCO | inactive
20 | Cc1ccc(N)c(N)c1 | inactive
21 | Brc1ccc(Oc2ccccc2)cc1 | inactive
22 | CC(C)(C)C(O)(CCc1ccc(Cl)cc1)Cn1cncn1 (stereo not drawn) | inactive
23 | c1ccc(NNc2ccccc2)cc1 | inactive
24 | O=[N+]([O-])c1ccc(Oc2ccc(Cl)cc2Cl)cc1 | inactive
25 | Nc1ccc(Cc2ccc(N)cc2)cc1 | inactive
26 | Clc1ccc(C(c2ccc(Cl)cc2)C(Cl)(Cl)Cl)cc1 | inactive
27 | O=P(OCCCl)(OCCCl)OCCCl | inactive
28 | CCN(CC)CCO | inactive
29 | c1ccc2c(c1)oc1ccccc12 | inactive
30 | CCC12COCN1COC2 | inactive
31 | CCCCCCCCOC(=O)c1ccc(C(=O)OCCCCCCCC)c(C(=O)OCCCCCCCC)c1 | inactive
32 | Clc1ccc(C(c2ccc(Cl)cc2)C(Cl)Cl)cc1 | inactive
33 | O=C1CCCO1 | inactive
34 | O=[N+]([O-])C(Br)(CO)CO | inactive
35 | O=C(N[C@H](c1ccccc1)[C@@H]1CN2CCC1CC2)c1c(Cl)ccc(C(F)(F)F)c1Cl | inactive
36 | Oc1ccccc1Cl | inactive

Assay: Tanguay_ZF_120hpf_PE_legacy: (Legacy) Oregon State University Tanguay Lab 120 Hour Post-fertilization zebrafish Assay for Pericardial Edema (AID 2283640)
Outline: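 Tropical 5D wild-type zebrafish embryos were statically exposed until 120 hpf at 28C, with 0.64% DMSO final. Pericardial edema was scored by brightfield as present or absent; endpoints were not scored in dead embryos.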

Row | Compound | outcome
37 | Clc1ccc(Cl)c(Cl)c1 | inactive
38 | OCCOCCO | inactive
39 | Nc1cc(Cl)cc(C(=O)O)c1Cl | inactive
40 | Cc1ccc(N)c(N)c1 | inactive
41 | CC(C)(C)C(O)(CCc1ccc(Cl)cc1)Cn1cncn1 (stereo not drawn) | inactive
42 | ClCCOCCCl | inactive
43 | O=C(O)C1C2CCC(O2)C1C(=O)O (stereo not drawn) | inactive
44 | c1ccc(NNc2ccccc2)cc1 | inactive
45 | O=[N+]([O-])c1ccc(Oc2ccc(Cl)cc2Cl)cc1 | inactive
46 | CS(=O)(=O)NC(=O)c1cc(Oc2ccc(C(F)(F)F)cc2Cl)ccc1[N+](=O)[O-] | inactive
47 | Nc1ccc(Cc2ccc(N)cc2)cc1 | inactive
48 | CC(C)(C)OOC(C)(C)CCC(C)(C)OOC(C)(C)C | inactive
49 | Clc1ccc(C(c2ccc(Cl)cc2)C(Cl)(Cl)Cl)cc1 | inactive
50 | CN(C)[C@@H]1C(=O)C(C(N)=O)=C(O)[C@@]2(O)C(=O)C3=C(O)c4c(O)cccc4[C@@](C)(O)[C@H]3C[C@@H]12 | inactive
51 | CCN(CC)CCO | inactive
52 | c1ccc2c(c1)oc1ccccc12 | inactive
53 | CCCCCCCCOC(=O)c1ccc(C(=O)OCCCCCCCC)c(C(=O)OCCCCCCCC)c1 | inactive
54 | Clc1ccc(C(c2ccc(Cl)cc2)C(Cl)Cl)cc1 | inactive
55 | O=C1CCCO1 | inactive
56 | O=Cc1ccco1 | inactive
57 | O=C(N[C@H](c1ccccc1)[C@@H]1CN2CCC1CC2)c1c(Cl)ccc(C(F)(F)F)c1Cl | inactive
58 | C=CCc1ccc2c(c1)OCO2 | inactive

Assay: Tanguay_ZF_120hpf_BRAI_legacy: (Legacy) Oregon State University Tanguay Lab 120 Hour Post-fertilization zebrafish Assay for Brain Malformation (AID 2283641)
Outline: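 Tropical 5D wild-type zebrafish embryos exposed statically until 120 hpf at 28C, 0.64% DMSO final, sealed and dark. Brain malformation scored present/absent by brightfield at 120 hpf; dead embryos excluded. Trimethyltin chloride 5uM positive control.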

Row | Compound | outcome
59 | Clc1ccc(Cl)c(Cl)c1 | inactive
60 | Cc1ccc(N)c(N)c1 | inactive
61 | Brc1ccc(Oc2ccccc2)cc1 | inactive
62 | CC(C)(C)C(O)(CCc1ccc(Cl)cc1)Cn1cncn1 (stereo not drawn) | inactive
63 | ClCCOCCCl | inactive
64 | c1ccc2c(c1)-c1cccc3cccc-2c13 | inactive
65 | c1ccc(NNc2ccccc2)cc1 | inactive
66 | O=[N+]([O-])c1ccc(Oc2ccc(Cl)cc2Cl)cc1 | inactive
67 | CS(=O)(=O)NC(=O)c1cc(Oc2ccc(C(F)(F)F)cc2Cl)ccc1[N+](=O)[O-] | inactive
68 | CC(C)(C)OOC(C)(C)CCC(C)(C)OOC(C)(C)C | inactive
69 | O=P(OCCCl)(OCCCl)OCCCl | inactive
70 | CCCCCCCCOC(=O)c1ccc(C(=O)OCCCCCCCC)c(C(=O)OCCCCCCCC)c1 | inactive
71 | O=Cc1ccco1 | inactive
72 | O=[N+]([O-])C(Br)(CO)CO | inactive
73 | O=C(N[C@H](c1ccccc1)[C@@H]1CN2CCC1CC2)c1c(Cl)ccc(C(F)(F)F)c1Cl | inactive
74 | C=CCc1ccc2c(c1)OCO2 | inactive
75 | Oc1ccccc1Cl | inactive

Assay: Tanguay_ZF_120hpf_SOMI_legacy: (Legacy) Oregon State University Tanguay Lab 120 Hour Post-fertilization zebrafish Assay for Somite Malformation (AID 2283647)
Outline: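 Dechorionated Tropical 5D wild-type zebrafish embryos, one per well from 6 hpf, statically exposed at 28C to 120 hpf in 0.64% DMSO; somite malformation scored present/absent by brightfield; trimethyltin 5 uM positive control; dead embryos not scored.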

Row | Compound | outcome
76 | Clc1ccc(Cl)c(Cl)c1 | inactive
77 | OCCOCCO | inactive
78 | Nc1cc(Cl)cc(C(=O)O)c1Cl | inactive
79 | Cc1ccc(N)c(N)c1 | inactive
80 | Brc1ccc(Oc2ccccc2)cc1 | inactive
81 | CC(C)(C)C(O)(CCc1ccc(Cl)cc1)Cn1cncn1 (stereo not drawn) | inactive
82 | ClCCOCCCl | inactive
83 | O=C(O)C1C2CCC(O2)C1C(=O)O (stereo not drawn) | inactive
84 | c1ccc(NNc2ccccc2)cc1 | inactive
85 | O=[N+]([O-])c1ccc(Oc2ccc(Cl)cc2Cl)cc1 | inactive
86 | CS(=O)(=O)NC(=O)c1cc(Oc2ccc(C(F)(F)F)cc2Cl)ccc1[N+](=O)[O-] | inactive
87 | Nc1ccc(Cc2ccc(N)cc2)cc1 | inactive
88 | Clc1ccc(C(c2ccc(Cl)cc2)C(Cl)(Cl)Cl)cc1 | inactive
89 | O=P(OCCCl)(OCCCl)OCCCl | inactive
90 | CN(C)[C@@H]1C(=O)C(C(N)=O)=C(O)[C@@]2(O)C(=O)C3=C(O)c4c(O)cccc4[C@@](C)(O)[C@H]3C[C@@H]12 | inactive
91 | CCN(CC)CCO | inactive
92 | c1ccc2c(c1)oc1ccccc12 | inactive
93 | CCC12COCN1COC2 | inactive
94 | CCCCCCCCOC(=O)c1ccc(C(=O)OCCCCCCCC)c(C(=O)OCCCCCCCC)c1 | inactive
95 | O=C1CCCO1 | inactive
96 | O=Cc1ccco1 | inactive
97 | O=[N+]([O-])C(Br)(CO)CO | inactive
98 | C=CCc1ccc2c(c1)OCO2 | inactive
